Values without a mark were called inactive. The source made the active and inactive calls. Calls follow the shape of the dose curve; as a rule, active = well fitted inhibition curve with a large enough effect; inactive = flat fitted curve, though single readings scatter.
Molecular target: Dual specificity tyrosine-phosphorylation-regulated kinase 1A (Homo sapiens) (UniProt Q13627)
Test: Reaction Biology data for inhibitors of DYRK1A: Probe SAR
Conditions: Reaction Biology DYRK1A kinase assay, 10 uM ATP; series mostly up to 10 µM; activity change, negative = inhibition: at the top concentration
From the text: Alternative splicing of pre-mRNAs plays a major role in the regulation of eukaryotic gene expression. Alternative splicing is now thought to be one of the primary reasons for the complexity of higher organisms leading to an average of three protein isoforms per gene. Aberrant splicing can lead to a number of diseases and is known to play a role in rare genetic diseases such as progeria syndrome. Hutchinson-Gilford Progeria Syndrome (HGPS) is a pediatric premature aging disease caused by a spontaneous mutation in the lamin A/C (LMNA) gene due to a single point mutation in the lamin A gene effecting 1 in 4 million people. To identify both specific splicing modulators of the lamin A gene as well as general splicing modulators, a cell-based HTS assay was developed using a minigene reporter system (AIDs, 1459 & 1487). […] This AID summarizes the characterization of lead compounds in Dyrk1a. NIH Molecular Libraries Probe Production Centers Network [MLPCN] NIH Chemical Genomics Center [NCGC] MLPCN Grant: MH084827 Assay Submitter (PI): Tom Misteli
Compound IC50s were determined at Reaction Biology (http://www.reactionbiology.com) with ten concentration points starting at 10 uM in the assay using a 3-fold dilution series. The control compound staurosporine was also tested in the 10-dose IC50 mode with the same 3-fold serial dilution, again starting at 10 uM. All kinase reactions were performed using 10 uM ATP in the assay. 100% activity was taken from kinase reactions with DMSO alone (the vehicle used for compound stock solutions).

Structure (SMILES) | Potency | activity change, negative = inhibition [%]
c1cncc(CNc2nccc(-c3ccc4c(c3)OCO4)n2)c1 | 7.1 nM (active) | –
COc1ccc(-c2ccnc(NCc3ccc(Cl)c(Cl)c3)n2)cc1 | 203 nM (active) | –
Cc1c(-c2ccnc(NCc3cccnc3)n2)sc(=O)n1C | 29.3 nM (active) | –
Clc1ccc(CNc2nccc(-c3ccc4[nH]ncc4c3)n2)cc1Cl | 128 nM (active) | –
Clc1ccc(CNc2ccnc(-c3ccc4c(c3)OCO4)n2)cc1Cl | – | -22.4
Cc1nc(CN(C)c2ncnc3ccc(-c4ccc5c(c4)OCO5)cc23)cs1 | 5.2 nM (active) | –
Clc1ccc(Nc2nccc(-c3ccc4c(c3)OCO4)n2)cc1 | 273 nM (active) | –
Cc1nc(CN(C)c2ncnc3ccc(-c4ccc5[nH]ncc5c4)cc23)cs1 | 64.1 nM (active) | –
Clc1ccc(CNc2nccc(-c3ccc4c(c3)OCO4)n2)cc1Cl | 26.3 nM (active) | –
Clc1cc(Cl)cc(CNc2ncncc2-c2ccc3c(c2)OCO3)c1 | 282 nM (active) | –
COc1cccc(-c2ccnc(NCc3ccc(Cl)cc3)n2)c1 | 6360 nM (active) | –
c1cc(-c2ccc3c(c2)OCO3)nc(Nc2ccc3c(c2)OCO3)n1 | 24.9 nM (active) | –
Cc1c(-c2ccnc(NCc3ccc(Cl)cc3)n2)sc(=O)n1C | 62.9 nM (active) | –
FC(F)(F)c1cccc(Nc2nccc(-c3ccc4c(c3)OCO4)n2)c1 | 10.4 nM (active) | –
Clc1ccc(CNc2ncncc2-c2ccc3c(c2)OCO3)cc1 | 4580 nM (active) | –
FC(F)(F)c1cc(Br)cc(Nc2nccc(-c3ccc4c(c3)OCO4)n2)c1 | 107 nM (active) | –

Structure (SMILES) | Potency | activity change, negative = inhibition [%]
COc1ccc(-c2ccnc(NCc3ccc(Cl)cc3)n2)cc1 | 558 nM (active) | –
c1nc(NCC2CCCO2)c2cc(-c3ccc4c(c3)OCO4)ccc2n1 (configuration not stated) | 24.3 nM (active) | –
Clc1ccc(CNc2nccc(-c3ccc4cn[nH]c4c3)n2)cc1Cl | 169 nM (active) | –
Clc1ccc(CNc2ncncc2-c2ccc3c(c2)OCO3)cc1Cl | 3450 nM (active) | –
Cc1nc(CNc2ncnc3ccc(-c4ccc5c(c4)OCO5)cc23)cs1 | 33.3 nM (active) | –
COc1ccc(-c2ccnc(NCc3ccc(Cl)c(Cl)c3)n2)cc1OC | – | -30.6
c1cncc(CNc2nccc(-c3ccc4[nH]ncc4c3)n2)c1 | 60.8 nM (active) | –
c1cncc(CNc2ccnc(-c3ccc4[nH]ncc4c3)n2)c1 | 349 nM (active) | –
Brc1ccc(CNc2nccc(-c3ccc4c(c3)OCO4)n2)cc1Br | 79.3 nM (active) | –
O=[N+]([O-])c1cc(Nc2nccc(-c3ccc4c(c3)OCO4)n2)cc(C(F)(F)F)c1 | 24.1 nM (active) | –
c1cncc(CNc2ncncc2-c2ccc3c(c2)OCO3)c1 | – | -50
Clc1ccc(CNc2nccc(-c3ccc4c(c3)OCCO4)n2)cc1Cl | 18.2 nM (active) | –
Clc1ccc(CNc2ccnc(-c3ccc4[nH]ncc4c3)n2)cc1Cl | 2350 nM (active) | –
Brc1cc(Br)cc(CNc2nccc(-c3ccc4c(c3)OCO4)n2)c1 | 10.7 nM (active) | –
c1cncc(CNc2ccnc(-c3ccc4cn[nH]c4c3)n2)c1 | 1430 nM (active) | –
COc1cccc(-c2ccnc(NCc3ccc(Cl)c(Cl)c3)n2)c1 | 4650 nM (active) | –

From PubChem BioAssay AID624045 (National Center for Advancing Translational Sciences (NCATS), 2012)
